Rows were chosen to be rich in hits. Some 1.8% of all compounds tested hit in one or more screens of this group.
PME-1 primary = blocks human protein phosphatase methylesterase 1 | Q9Y570 | recombinant PME-1, FP-Rh probe fluorescence polarization | inhibition, % at 5.9 µM | actives 0.53% (n = 320,000) | AID 2130;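 active = inhibition above the campaign mean of all compounds plus 3 SD, cut at about 26% in these data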;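 also: competitive labeling of PME-1 active site by serine hydrolase directed probe; 0% = PME-1 with DMSO and 100% = wells lacking PME-1 enzyme; inhibitors block probe labeling so polarization falls and inhibition rises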
Target sequence (Q9Y570 whole entry, looked up): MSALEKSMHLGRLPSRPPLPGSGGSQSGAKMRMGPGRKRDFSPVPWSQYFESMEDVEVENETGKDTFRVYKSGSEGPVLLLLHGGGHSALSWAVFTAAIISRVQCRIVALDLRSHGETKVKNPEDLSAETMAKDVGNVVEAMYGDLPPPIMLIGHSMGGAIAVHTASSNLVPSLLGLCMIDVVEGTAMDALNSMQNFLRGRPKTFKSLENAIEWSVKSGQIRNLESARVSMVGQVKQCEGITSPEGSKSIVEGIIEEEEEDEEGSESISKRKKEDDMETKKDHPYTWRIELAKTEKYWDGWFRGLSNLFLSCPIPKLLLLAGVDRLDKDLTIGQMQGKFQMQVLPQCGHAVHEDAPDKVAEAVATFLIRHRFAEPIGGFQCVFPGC
Fam108B inh = counter-screen for RBBP9 inhibitors: inhibitors of mouse Fam108B; recombinant Fam108B, FP-Rh probe fluorescence polarization; inhibition, % at 9.51 µM; actives 0.33% (n = 300,000); AID 1947;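 active = inhibition above the screen mean inhibition plus 3 SD, computed separately per campaign, cut at about 18% in these data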;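 also: inhibitors lower polarization as less probe binds the enzyme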
GSTO1 counter = GSTO1 inhibition, counter-screen for RBBP9 inhibitors. P78417. recombinant GSTO1, activity-based probe fluorescence polarization. inhibition, % at 5.96 µM. actives 1.1% (n = 300,000). AID 1974;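 active = inhibition above the campaign mean inhibition plus 3 SD, cut at about 35% in these data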;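 also: 0% = GSTO1-1 with DMSO and 100% = wells lacking GSTO1-1 enzyme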
LYPLA1 counter = LYPLA1 (human) inhibition in PME1 counter-screen; inhibition, % at 5.9 µM; recombinant LYPLA1, FP-Rh probe fluorescence polarization; AID 2174; O75608; actives 0.16% (n = 320,000);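 active = inhibition above the mean of all tested compounds plus 3 SD, set per campaign, cut at about 14% in these data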;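 also: inhibitors block serine hydrolase probe labeling of LYPLA1 so polarization falls; 0% = enzyme with DMSO and 100% = wells lacking LYPLA1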
PAD4 FP inh = blocks human protein arginine deiminase 4. Q9UM07. inhibition, % at 6.36 µM. actives 0.41% (n = 330,000). recombinant PAD4, RCA probe fluorescence polarization;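 active = percent inhibition above a cutoff equal to the mean of all tested compounds plus 3 SD, cut at about 15% in these data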;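 also: 0% = PAD4 with RCA probe and DMSO and 100% = probe without PAD4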
LYPLA2 inh = blocks human lysophospholipase 2, a PME1 counter-screen. O95372. recombinant LYPLA2, FP-Rh probe fluorescence polarization. inhibition, % at 5.9 µM. actives 0.38% (n = 320,000). AID 2177;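 active = inhibition above the screen-wide mean plus 3 SD, limit set per campaign, cut at about 26% in these data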;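 also: 0% = LYPLA2 with DMSO and 100% = wells lacking LYPLA2 enzyme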
Target sequence (O95372 whole entry, looked up): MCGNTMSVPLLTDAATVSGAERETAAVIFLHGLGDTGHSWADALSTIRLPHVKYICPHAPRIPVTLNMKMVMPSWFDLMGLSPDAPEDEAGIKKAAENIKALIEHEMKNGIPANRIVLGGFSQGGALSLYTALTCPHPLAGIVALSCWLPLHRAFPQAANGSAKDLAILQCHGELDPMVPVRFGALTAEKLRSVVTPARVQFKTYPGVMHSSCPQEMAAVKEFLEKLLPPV
LYPLA1 confirm = LYPLA1 (human) inhibition, confirmation counter-screen; shares compounds with LYPLA1 counter; recombinant LYPLA1, FP-Rh probe fluorescence polarization; inhibition, % at 5.9 µM; actives 69% (n = 480); AID 2233;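 active = mean inhibition across replicates above the hit cutoff set in the primary screen, cut at about 15% in these data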;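 also: loss of FP-Rh probe labeling of LYPLA1 seen as lower polarization; 0% = LYPLA1 with DMSO and 100% = wells lacking LYPLA1 enzyme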
LYPLA2 confirm = LYPLA2 (human) inhibition, confirmation counter-screen; inhibition, % at 5.9 µM; shares compounds with LYPLA2 inh; AID 2232; recombinant LYPLA2, FP-Rh probe fluorescence polarization; actives 72% (n = 1,100);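 active = mean inhibition across replicates above the hit cutoff set in the primary screen, cut at about 26% in these data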;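 also: blocked labeling of the enzyme by serine hydrolase FP-Rh probe lowers polarization; 0% = enzyme with DMSO and 100% = wells lacking LYPLA2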
PAD4 confirm = confirmation of human PAD4 inhibitors | shares compounds with PAD4 FP inh | recombinant PAD4, RCA probe fluorescence polarization | inhibition, % at 6.36 µM | actives 28% (n = 1,200);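 active = mean inhibition across replicates above the hit cutoff set by the earlier primary screen, cut at about 15% in these data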;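 also: inhibitors block active-site labeling by the probe so polarization falls; 0% = PAD4 with probe and DMSO and 100% = probe without PAD4 enzyme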
An asterisk follows results filed as active.

Screening Cc1ccc(NC(=O)CC2OC(=O)c3ccccc32)cc1S(=O)(=O)N1CCCCCC1 (stereo not drawn) returned PME-1 primary -1, LYPLA1 counter -5, PAD4 FP inh 1 and LYPLA2 inh -7.
O=C(CCNS(=O)(=O)c1ccccc1F)N1CCN(Cc2ccccc2)CC1 was read as PME-1 primary 2, Fam108B inh 0, GSTO1 counter 4, LYPLA1 counter 0, PAD4 FP inh -1 and LYPLA2 inh 7.
Screening O=C(NCC1CCCO1)/C(=C/c1ccccc1F)NC(=O)c1ccccc1 (stereo not drawn) returned PME-1 primary 0, Fam108B inh 0, GSTO1 counter 9, LYPLA1 counter -3, PAD4 FP inh -2 and LYPLA2 inh -1.
`O=S1(=O)CCO[C@H]2Cc3ccccc3[C@H]2N1Cc1cccc(Cl)c1` gave PME-1 primary 4, Fam108B inh -2, GSTO1 counter 6, LYPLA1 counter 4, PAD4 FP inh 3 and LYPLA2 inh 5.
For CC1(OC(=O)c2ccco2)C(=O)C=C2C=C(C3CC3)OC=C2C1=O (stereo not drawn) the results were PME-1 primary 20, Fam108B inh 14, GSTO1 counter 30, LYPLA1 counter 21*, PAD4 FP inh 20*, LYPLA2 inh 23, LYPLA1 confirm 15* and PAD4 confirm 11.
Screening C=CCNC(=S)N1CCC(C(=O)c2ccc(F)cc2)CC1 returned PME-1 primary 2, Fam108B inh -1, GSTO1 counter -1, LYPLA1 counter -2, PAD4 FP inh -4 and LYPLA2 inh -1.
`Cc1n[nH]c(C)c1N1C(=O)c2cccc3c(N4CCCCCC4)ccc(c23)C1=O` gave PME-1 primary 17, Fam108B inh 8, GSTO1 counter 13, LYPLA1 counter 20*, PAD4 FP inh 38*, LYPLA2 inh 22, LYPLA1 confirm 19* and PAD4 confirm 27*.
Screening COC(=O)c1ccccc1-c1c2ccc(=N)cc-2oc2cc(N)ccc12 returned PME-1 primary 150*, LYPLA1 counter 170*, PAD4 FP inh active, LYPLA2 inh 191*, LYPLA1 confirm 130*, LYPLA2 confirm 155* and PAD4 confirm 145*.
`COc1ccc(NC(=O)CO/N=C2\CCCc3nonc32)cc1` gave PME-1 primary -3, Fam108B inh 0, GSTO1 counter 0, LYPLA1 counter -2, PAD4 FP inh -7 and LYPLA2 inh -1.
CCOC(=O)c1nn(-c2ccccc2)c(-c2ccccc2)c1C(=O)c1ccccc1 was read as PME-1 primary -2, Fam108B inh -5, GSTO1 counter 17, LYPLA1 counter 18*, PAD4 FP inh 0, LYPLA2 inh 8 and LYPLA1 confirm 2.
Screening CN1CC=C2C(C#N)=C(N)C(C#N)(C#N)[C@H](c3ccoc3)[C@H]2C1 returned PME-1 primary 14, Fam108B inh 9, GSTO1 counter 41*, LYPLA1 counter 14*, PAD4 FP inh 22*, LYPLA2 inh 14, LYPLA1 confirm 0 and PAD4 confirm -2.
`COc1ccc(N)c2c1C(=O)c1ccccc1C2=O` gave PME-1 primary 18, Fam108B inh 12, GSTO1 counter 14, LYPLA1 counter 20*, PAD4 FP inh 33*, LYPLA2 inh 15, LYPLA1 confirm 14* and PAD4 confirm 10.
CCOC(=O)CCCSc1nnc(CCCCCN2C(=O)c3cccc4cccc(c34)C2=O)o1 was read as PME-1 primary -4, Fam108B inh -5, GSTO1 counter -2, LYPLA1 counter 45*, PAD4 FP inh 2, LYPLA2 inh 20 and LYPLA1 confirm 52*.
Screening CC(=O)Nc1ccc(C(=O)CCl)cc1 returned PME-1 primary 2, LYPLA1 counter 0, PAD4 FP inh -9 and LYPLA2 inh -4.
Screening CCC(=O)Nc1ccc(N2CCCCC2)cc1 returned PME-1 primary 1, Fam108B inh 5, GSTO1 counter 3, LYPLA1 counter 1, PAD4 FP inh 0 and LYPLA2 inh -2.
For CCN1/C(=C/C=C/c2oc3ccc(-c4ccccc4)cc3[n+]2CC)Oc2ccc(-c3ccccc3)cc21 the results were PME-1 primary 72*, Fam108B inh -11, GSTO1 counter -68, LYPLA1 counter 58*, PAD4 FP inh 63*, LYPLA2 inh 64*, LYPLA1 confirm -47, LYPLA2 confirm -176 and PAD4 confirm 45*.
`COc1ccc([C@@H]2CC=C(C(=O)O)[C@H](c3ccc(F)cc3)N2S(=O)(=O)c2ccc(Cl)cc2)cc1` gave PME-1 primary -5, Fam108B inh -4, GSTO1 counter -4, LYPLA1 counter -6, PAD4 FP inh -1 and LYPLA2 inh -12.
For CNc1oc(-c2cccc3ccccc23)nc1C#N the results were PME-1 primary 6, Fam108B inh 6, GSTO1 counter 1, LYPLA1 counter 17*, PAD4 FP inh 1, LYPLA2 inh 7 and LYPLA1 confirm 5.
Screening CSC(=NC#N)N1CCN(c2ccc([N+](=O)[O-])cc2)CC1 returned PME-1 primary 1, Fam108B inh 3, GSTO1 counter 3, LYPLA1 counter 19*, PAD4 FP inh -3, LYPLA2 inh 14 and LYPLA1 confirm 24*.
Screening CCOc1ccc(C(=O)NC(=S)Nc2cccc(S(=O)(=O)NC3=NCCC3)c2)cc1 returned PME-1 primary -3, Fam108B inh -2, GSTO1 counter -5, LYPLA1 counter -3, PAD4 FP inh -4 and LYPLA2 inh 6.
`Cc1cc(/C=C(\C#N)c2nc3ccccc3[nH]2)c(C)n1C` gave PME-1 primary 4, Fam108B inh 3, GSTO1 counter 9, LYPLA1 counter -2, PAD4 FP inh 0 and LYPLA2 inh -3.
`Cc1cc(SCC(=O)Nc2cccc(S(=O)(=O)NC3=NCCCCC3)c2)nc2ccccc12` gave PME-1 primary 7, Fam108B inh -7, GSTO1 counter -29, LYPLA1 counter 19*, PAD4 FP inh 1, LYPLA2 inh 1 and LYPLA1 confirm 29*.

Screening data as filed in PubChem.
